Results from PubChem BioAssay (NCATS).
Values joined by “and” are separate entries in the source; they are usually repeats but may differ in a detail not shown here. Equal entries are not always repeated. Inconclusive results are not listed. Where a call stands in place of a potency, no number is given. Unmarked numbers belong to inactive results. Active and inactive are the calls of the source. Calls come from the whole dose curve; as a rule, active = well fitted curve in the direction sought with a large enough effect; inconclusive = small, poorly fitted or top-dose-only effect, or another doubt; inactive = no such curve, though single readings can be large; an effect the other way counts as inactive or inconclusive.

Tests used:
[1] = molecular target: Aldehyde dehydrogenase, mitochondrial (Homo sapiens) (UniProt P05091); assay: qHTS for Inhibitors of the Aldehyde Dehydrogenase Family (ALDH2) Primary screen (AID 2061308); note: nearly all actives have a fitted effect of over 55% in size
[2] = molecular target: Retinaldehyde dehydrogenase 3 (Homo sapiens) (UniProt P47895); assay: qHTS for Inhibitors of the Aldehyde Dehydrogenase Family (ALDH1A3) Primary screen (AID 2061315)
[3] = BET inhibitor-based combinations targeting novel dependencies in MECOM-rearranged (r) AML: OCI-AML3 cell line (AID 2202232); settings: Potency: OCI-AML3 viability; note: nearly all actives have a fitted effect of over 35% in size; note: potency is the fitted concentration of half-maximal effect
Summary of the method: (§1)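 Cells were plated at 500 per well and exposed to an 11-point dose series of each drug for 48 hr. Viability was measured by CellTiter-Glo luminescence, normalized to DMSO and empty-well controls, and summarized as AUC and per-cell-line Z-AUC.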

[4] = BET inhibitor-based combinations targeting novel dependencies in MECOM-rearranged (r) AML: MV-4-11 cell line (AID 2202233); note: nearly all actives have a fitted effect of over 45% in size; note: potency is the fitted concentration of half-maximal effect
Summary of the method: (§2)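 Activity is given as area under the curve and as Z-AUC, mean-centred within each cell line. It comes from 11-point dose curves normalized to DMSO and empty wells. CellTiter-Glo luminescence was read after 48 hr drug exposure of 500 cells/well.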

[5] = BET inhibitor-based combinations targeting novel dependencies in MECOM-rearranged (r) AML: HNT-34 cell line (AID 2202234); note: nearly all actives have a fitted effect of over 35% in size; note: potency is the fitted concentration of half-maximal effect
Summary of the method: as §2

[6] = BET inhibitor-based combinations targeting novel dependencies in MECOM-rearranged (r) AML: AML-191 cell line (AID 2202236; note: nearly all actives have a fitted effect of over 35% in size; note: potency is the fitted concentration of half-maximal effect)
Summary of the method: as §1

[7] = BET inhibitor-based combinations targeting novel dependencies in MECOM-rearranged (r) AML: SET-2 cell line (AID 2202231); settings: SET-2 AML cells viability, CellTiter-Glo luminescence, 48 h; viability: active compounds read low, concentration not given here; note: nearly all actives have a fitted effect of over 35% in size; note: potency is the fitted concentration of half-maximal effect
Summary of the method: as §1

[8] = BET inhibitor-based combinations targeting novel dependencies in MECOM-rearranged (r) AML: AML-194 cell line (AID 2202237; note: nearly all actives have a fitted effect of over 40% in size; note: potency is the fitted concentration of half-maximal effect)
Summary of the method: as §1

[9] = BET inhibitor-based combinations targeting novel dependencies in MECOM-rearranged (r) AML: UCSD-AML1 cell line (AID 2202235); note: nearly all actives have a fitted effect of over 40% in size; note: potency is the fitted concentration of half-maximal effect
Summary of the method: as §2

[10] = molecular target: Retinaldehyde dehydrogenase 3 (Homo sapiens) (UniProt P47895); assay: qHTS for Inhibitors of the Aldehyde Dehydrogenase Family (ALDH1A3) Confirmatory screens (AID 2061311); note: nearly all actives have a fitted effect of over 60% in size; note: potency is the fitted concentration of half-maximal effect
[11] = molecular target: Aldehyde dehydrogenase 1A1 (Homo sapiens) (UniProt P00352); assay: qHTS for Inhibitors of the Aldehyde Dehydrogenase Family (ALDH1A1) Confirmatory screens (AID 2061316); note: nearly all actives have a fitted effect of over 65% in size; note: potency is the fitted concentration of half-maximal effect

C=CC(=O)Nc1ccc2ncnc(Nc3cccc(Br)c3)c2c1
Potency [1]: inactive | Potency [2]: inactive | Potency [3]: 11.8 µM (active) | Potency [4]: 7.42 µM (active) | Potency [5]: 9.34 µM (active) | Potency [6]: 8.33 µM (active)

COc1ccc(Cl)c(Nc2nc3ccccc3nc2NS(=O)(=O)c2cccc(NC(=O)C(C)(C)N)c2)c1
Potency [1]: inactive | Potency [2]: inactive | viability [7]: 103% | Potency [4]: 7.42 µM (active) | Potency [5]: 23.5 µM (active) | Potency [6]: 16.6 µM (active) | Potency [8]: 20.9 µM (active)

Cc1cnc(Nc2ccc(F)cc2Cl)nc1-c1c[nH]c(C(=O)NC(CO)c2cccc(Cl)c2)c1 (stereo unspecified)
Potency [1]: inactive | Potency [3]: 4.68 µM (active)

Cc1cccc(-c2[nH]ncc2-c2ccc(F)c(-c3cnn(CCO)c3)c2)n1
Potency [1]: inactive | Potency [2]: inactive | Potency [9]: inactive | Potency [8]: inactive

Cc1cccc(-c2ccc(CN)cc2)c1
Potency [10]: inactive

COc1ccc2[nH]c(S(=O)Cc3ncc(C)c(OC)c3C)nc2c1 (stereo unspecified)
Potency [1]: inactive | viability [7]: 97.7% | Potency [3]: inactive | Potency [5]: inactive | Potency [9]: inactive | Potency [6]: inactive | Potency [8]: inactive

COc1ccc(NC(=O)N2CCC(CC(=O)NCc3ccccc3)C2)cc1OC (stereo unspecified)
Potency [10]: inactive

CN(Cc1ccc(-c2ccccc2)cc1)CC1CCCCC1
Potency [10]: 35.5 µM (active)

CCOC(=O)c1noc2ncnc(Nc3ccc(C)c(F)c3)c12
Potency [10]: inactive

Cc1c[nH]c2ncnc(N3CCC(CN)(C(=O)Nc4cccc(OC(=O)N(C)C)c4)CC3)c12
Potency [1]: inactive | Potency [2]: inactive | Potency [4]: 1.86 µM (active) and 1.05 µM (active) | Potency [9]: inactive

O=C(CN1CCN(c2ccc(Cl)cc2)CC1)Nc1ccc(F)c(F)c1
Potency [10]: inactive

CC(C)NC(=O)COc1cccc(-c2nc(Nc3ccc4[nH]ncc4c3)c3ccccc3n2)c1
Potency [1]: inactive | Potency [2]: inactive | Potency [9]: inactive | Potency [8]: 16.6 µM (active)

Fc1cccc(Cc2noc(-c3nc(-c4ccc5c(c4)OCO5)no3)n2)c1
Potency [10]: inactive

CCOc1ccc(S(=O)(=O)NCc2nc3cccnc3n2Cc2ccccc2OC)cc1
Potency [10]: 15.8 µM (active)

CCc1ccc(O)c(C(=O)c2cnc3cc(-c4ccc(C)cc4)nn3c2)c1
Potency [10]: inactive

N#Cc1ccccc1NC(=O)Cn1cnc2onc(-c3cccc(F)c3)c2c1=O
Potency [10]: inactive

Cc1ccc([S+](=O)([O-])c2nnn3c2nc(N2CCC(F)CC2)c2ccccc23)cc1
Potency [10]: inactive

OCc1ccc(-c2ccc3nnc(-c4ccccn4)n3n2)cc1
Potency [10]: inactive

COCCOc1ccc(C(=O)N[C@@H]2CN(C(=O)NCc3ccccc3)CCC[C@H]2O)cc1
Potency [10]: inactive

O=C(Nc1ccc([C@@H](O)[C@H]2COCC(=O)N2CCCc2ccccc2)cc1)c1ccco1
Potency [10]: inactive

Cn1cc(-c2cnn3c(N)c(Br)c(C4CCCNC4)nc23)cn1 (stereo unspecified)
Potency [1]: inactive | Potency [3]: 10.5 µM (active) | Potency [4]: 0.468 µM (active) | Potency [5]: 10.5 µM (active) | Potency [9]: 5.25 µM (active)

COc1ccccc1-c1cccc(-c2c(O)c3cc(C#N)c(Cl)cc3[nH]c2=O)c1
Potency [1]: inactive | Potency [2]: inactive | Potency [4]: inactive | Potency [5]: inactive | Potency [9]: inactive | Potency [6]: inactive | Potency [8]: inactive

O=C(CC1CCOCC1)NCc1ccc(N2CCOCC2)cc1
Potency [10]: inactive

C#Cc1cccc(Nc2ncnc3cc(OCCOC)c(OCCOC)cc23)c1
Potency [1]: inactive | Potency [2]: inactive | Potency [5]: 5.25 µM (active)

COc1cccc(-c2nccc3c(=O)cc(N4CCOCC4)oc23)c1
Potency [10]: inactive

Cn1ncc2c(C(=O)NCc3ccc(F)cc3)cc(-c3ccc(F)cc3)nc21
Potency [10]: inactive

Cc1cc2nc3n(c(=O)c2n1CC(=O)Nc1ccc(Br)cc1F)CCC3
Potency [10]: inactive

COc1ccc(CC(=O)Nc2ccc([C@H]3OCC(=O)N(Cc4ccccc4)[C@@H]3CO)cc2)cc1
Potency [10]: inactive

[2H]C([2H])(Nc1nc(-c2ccccc2C([2H])(C([2H])([2H])[2H])C([2H])([2H])[2H])ncc1C)c1ccc(-n2ccnn2)cc1
Potency [1]: inactive | Potency [2]: inactive | Potency [9]: inactive | Potency [8]: inactive

CC(/C=C/C(=O)NO)=C\[C@@H](C)C(=O)c1ccc(N(C)C)cc1
Potency [1]: inactive | Potency [7]: 0.372 µM (active) | Potency [4]: 0.417 µM (active) | Potency [5]: 0.934 µM (active) | Potency [9]: 1.05 µM (active) | Potency [6]: 1.18 µM (active) | Potency [8]: 1.18 µM (active)

O=C(NCc1ccc(F)cc1)c1nc(-c2ccc(Cl)nc2)c2cnccn12
Potency [10]: inactive

Cc1c(NC(=O)OCC2COCCN2)cn2ncnc(Nc3ccc4c(cnn4Cc4cccc(F)c4)c3)c12 (stereo unspecified)
Potency [1]: inactive | Potency [2]: inactive | Potency [4]: 18.6 µM (active) | Potency [9]: inactive | Potency [6]: 23.5 µM (active)

CCc1nn(-c2ccc(OC)cc2)c(Oc2ccccc2F)c1CCC(=O)NC(C)C
Potency [10]: inactive

O=C1Cc2cc(S(=O)(=O)N3CCN(c4ccc(O)cc4)CC3)ccc2N1
Potency [1]: inactive | Potency [11]: 11.3 µM (active)

Nc1ccccc1S(=O)(=O)Nc1cccc2cccnc12
Potency [1]: inactive | Potency [11]: inactive

COc1ccc(C2(C(=O)NCc3ccccc3)CCOCC2)cc1
Potency [10]: inactive

C=CC(=O)Nc1cccc(Nc2nc(Nc3ccc(N4CCN(C(C)=O)CC4)cc3OC)ncc2C(F)(F)F)c1
Potency [1]: inactive | Potency [7]: 14.8 µM (active) | Potency [3]: 18.6 µM (active) | Potency [4]: 2.95 µM (active) | Potency [5]: 4.17 µM (active) | Potency [8]: 18.6 µM (active)
